# Source: PubChem (National Center for Advancing Translational Sciences (NCATS))
# Mito fusion yeast: mitochondrial division inhibition or fusion activation. S. cerevisiae fusion-defective mutant growth rescue, CellTiterGlo 48 h. Potency, µM (doses to about 46.1 µM), without a hit: at the highest dose growth rescue (activation), hits mostly activators. 320,000 tested, 0.23% active. AID 485298; also: % of control where 0% means no effect; nearly all actives have a fitted effect of over 45% in size
#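 Read-out: ATP-based luminescence (CellTiterGlo, 10 min ambient) reporting growth of fusion-defective ts yeast after 48 hours at 37C on glycerol/ethanol YPEG medium in the presence of compound.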
# TDP43 rescue: TDP-43 toxicity inhibition in yeast; 410,000 tested, 1.8% active; TDP-43 expressing yeast growth rescue, BacTiter-Glo, 24 h; Potency, µM (titrated, usually from 46.1 µM), for inactives: at the top dose growth rescue (activation), usual class: activators; also: % of control where 0% means no effect; nearly all actives have a fitted effect of over 50% in size
#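 In this qHTS, compounds that restore growth of yeast expressing TDP-43 appear as activators. Cells (OD600=0.02, galactose medium, raffinose-pregrown) are incubated with compound 24 hr at 30 deg C and growth is quantified by BacTiter-Glo.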
# Abeta yeast res: compounds reversing amyloid beta toxicity in yeast; Potency, µM (titrated, usually from 46.1 µM), hits mostly activators; yeast expressing A-beta42, growth rescue, OD600, 48 h; response scale: 0% DMSO, 100% iron-clioquinol control; AID 1347071; 410,000 tested, 0.063% active; also: nearly all actives have a fitted effect of over 55% in size
#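 Growth rescue measured by 600 nm absorbance after 48 h yeast culture at 30 C with compound. Values normalized between DMSO and an equimolar ferric chloride plus clioquinol control.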
# aSyn yeast inh: inhibitors of alpha-synuclein toxicity in yeast. Yeast expressing alpha-synuclein, growth rescue, BacTiter-Glo, 24 h. Potency, µM (series often up to 46.1 µM), for the others: at the top dose growth rescue (activation), usual class: activators. 370,000 tested, 0.14% active; also: % of control where 0% means no effect; nearly all actives have a fitted effect of over 65% in size
#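 Readout is rescue of growth in alpha-synuclein-expressing yeast, so inhibitors of toxicity appear as activators. Growth after 24 hr at 30 deg C in galactose medium is quantified by luminescence.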
# FUS suppressor: FUS proteinopathy suppression in yeast; S. cerevisiae FUS-expressing, growth rescue, OD600, 24 h; Potency, µM (top dose mostly 76.6 µM), most hits filed as activators; 390,000 tested, 0.24% active;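 also: plate controls were DMSO vehicle for no effect and reference control for full effect; nearly all actives have a fitted effect of over 55% in size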
#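 FUS-expressing yeast, raffinose-pregrown, induced in 2% galactose minimal medium at OD 0.005; compounds in a dilution series, 24hr at 30C. Growth restoration read as absorbance at 600 nm. CP55940 positive control, DMSO negative.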
# * hit, by the source's call; i = inactive; u = inconclusive; x = no result given; ! = not active in a repeat; [ ] = dose if it differs, or a comment. Rows were chosen to be rich in hits. Some 2.2% of all compounds tested hit in one or more screens of this group. Calls follow the shape of the dose curve; as a rule, active = well fitted curve in the direction sought with a large enough effect; inconclusive = small, poorly fitted or top-dose-only effect, or another doubt; inactive = no such curve, though single readings can be large; an effect the other way counts as inactive or inconclusive. Potency is read from the fitted curve at half-maximal effect.
SMILES,Mito fusion yeast,TDP43 rescue,Abeta yeast res,aSyn yeast inh,FUS suppressor
COc1ccc(C2=CC(=O)C[C@H](c3ccc(OC)c(OC)c3)C2)cc1,12%,13%,i,12%,i
COc1ccccc1CNC(=O)CSc1nc(=O)[nH]c2c1CCC2,x,u,i,x,i
COc1ccc(/C=C/C(=O)Nc2ccc3nc(N4CCC(C)CC4)cc(C)c3c2)cc1OC,x,-38%,i,x,i
CC(c1ccccc1)N1CCn2c(nc3cc(NC(=O)NC4CCCCC4)ccc32)C1 (stereo not drawn),-4%,-11%,i,7%,11µM*
Cc1cccc(NC(=S)/N=C(\N)Nc2nc(C)c3ccccc3n2)c1,18%,20µM*,u,-10%,i
Cc1ccc(-c2noc(CNC(=O)c3ccccc3)n2)cc1,x,-1%,i,x,i
O=C(NNc1nc2cc3c(cc2s1)OCO3)c1cccc(F)c1,-3%,5.6µM*,i,9%,i
COc1ccc(OC)c(S(=O)(=O)N2CCCC(C(=O)N3CCN(Cc4ccccc4)CC3)C2)c1 (stereo not drawn),x,x,x,x,i
Cc1cccc(C(=O)O/N=C2\CCCc3ccccc32)c1,4%,11µM*,i,0%,i
CCCOc1ccc(C(=O)N2CCCc3ccccc32)cc1,-1%,11µM*,i,x,i
COc1cc(-c2cc3nc(NC4CCCCC4)ccn3n2)cc(OC)c1OC,x,35µM*,i,1%,i
COc1ccccc1C(=O)O/N=C(\N)c1ccc(Cl)cc1,4%,14µM*,i,-42%,i
COc1ccc(N2CCN(S(=O)(=O)c3c(C)nc4scc(C)n4c3=O)CC2)cc1,-9%,14µM*!,i,-51%,i
O=C(Nc1ccc(F)c(Cl)c1)C1Cc2c(-c3cccc(F)c3)ccnc2O1 (stereo not drawn),x,18µM*,i,u,i
CCOC(=O)C1=C(COC(=O)c2sccc2C)NC(=O)NC1C (stereo not drawn),3%,3%,i,0%,i
CCc1cc2cc3c(cc2nc1SCC(=O)N1CCN(C(=O)c2ccco2)CC1)OCO3,4%,9%,i,4%,i
CCOC(=O)c1c(C)oc2nc(C)nc(NCCCN3CCN(c4cccc(C)c4)C(C)C3)c12 (stereo not drawn),x,-14%,i,x,i
CCc1cccc(C)c1NC(=O)CN1CCCN(Cc2ccccc2Cl)S1(=O)=O,x,19%,i,x,i
COc1ccc(C(C)(O)c2nc(-c3ccc(F)c(Cl)c3)cs2)cc1 (stereo not drawn),x,18µM*,u,-11%,i
N/C(=N\OC(=O)c1ccc(Cl)c([N+](=O)[O-])c1)c1ccccc1,-2%,13µM*,i,5%,i
COc1ccccc1-c1oc2ccccc2c1C#CC(C)(C)O,u,16µM*,i,5%,i
COc1ccc(OCC(O)Cn2c(NCCO)nc3c2c(=O)n(C)c(=O)n3C)cc1 (stereo not drawn),x,0%,i,x,i
COc1cc(C)c(NC(C)C(=O)c2c(C)[nH]c3ccccc23)cc1OC (stereo not drawn),x,x,x,-4%,x
CCCCCOc1ccc(OC(=O)c2ccncc2)cc1,-3%,35µM*,i,-6%,i
COc1ccc(NC(=O)CSCc2cnn(-c3ccccc3)c2-n2cccc2)cc1,x,16µM*,i,x,u
SMILES,Mito fusion yeast,TDP43 rescue,Abeta yeast res,aSyn yeast inh,FUS suppressor
Cc1nc(-c2ccc(F)cc2)sc1CCNC(=O)Cc1ccc(F)cc1,x,u,i,x,i
Cc1nn(-c2ccccc2)c(N2CCCC2)c1/C=N/NC(=O)c1ccccc1O,-5%,5%,i,-7%,i
COC(=O)C(C)Oc1ccc(-c2nccc(-c3cccs3)n2)cc1 (stereo not drawn),-7%,-9%,i[9.22 µM],-10%,i
CC(Oc1ccc(Br)cc1)c1nc2c3ccccc3nc(=S)n2[nH]1 (stereo not drawn),-2%,-9%,u,17%,35µM*
COc1ccc(C(CNC(=O)c2cccc([N+](=O)[O-])c2)N2CCOCC2)cc1 (stereo not drawn),x,18%,i,x,i
CC(C)(C)c1ccc2c(c1)OC(C(=O)N/N=C\c1ccccn1)CO2 (stereo not drawn),16µM*,u,u,14µM*,x
O=C(O)CCSc1ccc2ccccc2n1,5%,18µM*,i,1%,i
CC1=CC2=NC(=O)/C(=C\c3cccn3CCOc3cc(C)ccc3C)C(=N)N2O1,u,16µM*,i,5%,i
O=[N+]([O-])c1ccc(/C=C2\C=Cc3ccccc32)cc1,x,x,x,-2%,x
O=C(COC(=O)CCC(=O)c1ccc(Cl)cc1)NCc1ccc(F)cc1,x,14µM*,i,2%,i
C#CCOCCOCCOCCNc1nc(N2CCN(C(=O)CCCCCCCCCCNC(=O)[C@H](CCCCN)n3cc(C)nn3)CC2)nc(N2CCN(C(=O)CCCCCCCCCCNC(=O)[C@H](CCCN=C(N)N)n3cc(C[C@@H](C)CC)nn3)CC2)n1,7%,u,i,-58%,u
c1ccc(OCc2nc(-c3ccncc3)no2)cc1,4%,11µM*,i,4%,i
Cc1csc(NC(=O)c2ccc(COc3ccccc3)o2)n1,18%,22µM*,i,0%,i
COc1cccc(-c2nc(NC(C)(C)C)c3ccccc3n2)c1O,6%,u,i,-11%,i
O=[N+]([O-])/C=C/c1cn(Cc2ccccc2)c2ccccc12,2%,10µM*,i,1%,i
c1ccc2c(CCc3c[nH]c4ccccc34)ccnc2c1,x,x,x,-16%,x
Cc1onc(-c2ccc3c(c2)OCO3)c1-c1ccc2[nH]ccc2c1,10%,22µM*,i,-24%,i
NCCCCCc1nnc(SCc2ccc(F)cc2)o1,x,-2%,i,4%,i
CCNC(=S)Nc1ccc(N2CCCCC2)cc1,5%,3%,i,-11%,i
Cc1ccc(CSc2nc(=O)c3c(C)cc(C)nc3n2C2CC2)cc1,x,3.2µM*,i,x,u
N/C(=N\OC(=O)c1ccc(Br)cc1)c1cccc([N+](=O)[O-])c1,1%,10µM*,i,-17%,i
CCOc1ccccc1CNC(=O)CN1C(=O)CCc2cc(S(=O)(=O)N3CCCCC3)ccc21,x,0%,i,x,u
Cc1ccc(SCc2nc(-c3ccc(C(=O)Nc4cc(C)ccc4C)cc3)oc2C)cc1,x,-23%,i,x,i
C=CCn1c(O)c(N=NC(=S)Nc2ccccc2F)c2ccccc21,0%,0%,u,-5%,i
Cc1nn(CCC(=O)NNC(=O)Nc2ccccc2)c(C)c1[N+](=O)[O-],x,x,x,x,i
Cn1nc(-c2ccccc2F)c2cc(C(=O)Nc3ccc4c(c3)OCCO4)sc21,9%,16µM*,i,4%,i
